Test [1] can be described thus: qHTS assay to identify small molecule agonists of the sonic hedgehog signaling (Shh) pathway (AID 1259368).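 Further: NIH/3T3-derived 3T3Gli1-Luc cells carrying a stable Gli1-driven firefly luciferase reporter; series mostly up to about 92 µM; nearly all actives have a fitted effect of over 15% in size.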 The method in brief: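 Hedgehog pathway agonism scored by increased firefly luciferase luminescence in 3T3Gli1-Luc cells treated 24 hr at 37 C; detection used a 30 min room-temperature reagent incubation.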
A short description of test [2]: qHTS assay to identify small molecule antagonists of the sonic hedgehog signaling (Shh) pathway (AID 1259369). Further: nearly all actives have a fitted effect of over 45% in size. Further: potency means the concentration at half of the fitted maximal effect. The method in brief: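 NIH/3T3 stable Gli1-Luc clone, 2,000 cells/well, 4hr settle; cpd + conditioned medium 24hr; Luc reagent 30min RT; luminescence.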
Test [3] deals with Estrogen receptor beta (Homo sapiens) (UniProt Q92731). Put plainly: qHTS assay to identify small molecule agonists of the estrogen receptor beta (ER-beta) signaling pathway (AID 1259377; active means well fitted activation curve with a large enough effect in the signal ratio in the repeat runs, not every such curve was filed as active; the % refers to the signal ratio). The method in brief:
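HEK293T ER-beta-UAS-bla; 2% charcoal-stripped FBS; cells pre-incubated 6 hr, compound 16 hr, 37C/5% CO2; LiveBLAzer B/G FRET substrate 2 h RT; fluorescence intensity read.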

The target is the same in test [4]. Put plainly: qHTS assay to identify small molecule antagonists of the estrogen receptor beta (ER-beta) signaling pathway (AID 1259378; active means well fitted inhibition curve with a large enough effect in the signal ratio in the repeat runs, not every such curve was filed as active; the % refers to the signal ratio; further: potency means the concentration at half of the fitted maximal effect). The method in brief: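 Antagonist mode: compounds added to beta-lactamase reporter HEK293T ER-beta-UAS cells stimulated with E2 (1nM final), 16 hr at 37C. LiveBLAzer B/G FRET substrate, 2 hours room temperature, fluorescence read-out.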

Test [5] is described as follows: qHTS assay to identify small molecule agonists of the androgen receptor (AR) signaling pathway in the presence of an antagonist - cell viability counter screen (AID 1259379; active means well fitted curve in the direction sought with a large enough effect in the repeat runs; an effect the other way counts as inactive or inconclusive;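 further: MDA-kb2 human breast cancer cells carrying an MMTV luciferase reporter; series mostly up to about 92 µM; nearly all actives have a fitted effect of over 25% in size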). The method in brief:
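MDA-kb2 viability measured by CellTiter-Fluor fluorescence in the same wells as the luciferase signal; nilutamide 3.0uM final; 15-point compound titration; 16 hr at 37C.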

A short description of test [6]: qHTS assay to identify small molecule agonists of the estrogen receptor beta (ER-beta) signaling pathway - cell viability counter screen (AID 1259380; active means well fitted curve in the direction sought with a large enough effect in the repeat runs; an effect the other way counts as inactive or inconclusive; further: nearly all actives have a fitted effect of over 30% in size). The method in brief:
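Measured: luminescence from CellTiter-Glo after 30 min at room temperature, added to wells already read for the LiveBLAzer FRET reporter (2 hr substrate); ER-beta-UAS-bla HEK293T cells had 16 hr compound treatment at 37C, 5% CO2.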

A short description of test [7]: qHTS assay to identify small molecule antagonists of the estrogen receptor beta (ER-beta) signaling pathway - cell viability counter screen (AID 1259382; active means well fitted curve in the direction sought with a large enough effect in the repeat runs; an effect the other way counts as inactive or inconclusive; further: nearly all actives have a fitted effect of over 55% in size; further: potency means the concentration at half of the fitted maximal effect). The method in brief: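 Readout: luminescence, CellTiter-Glo, same wells as bla assay. System: ER-beta-UAS-bla GripTite HEK293T, 2% charcoal-stripped FBS. Exposure: compounds plus 1nM 17-beta-estradiol, 16 hr, 37C.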

For test [8], the target named is Estrogen receptor (Homo sapiens) (UniProt P03372). The experiment in a line: qHTS assay to identify small molecule agonists of the estrogen receptor alpha (ER-alpha) signaling pathway in the presence of an antagonist (AID 1259383). Further: top concentration of the series differs between compounds; nearly all actives have a fitted effect of over 15% in size. The essentials: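 Quantitative HTS confirmation: compounds titrated at 15 concentrations onto estrogen-deprived VM7Luc4E2 cells carrying a four-ERE luciferase construct, with ICI-182,780 present at 10.0nM final. Signal is luminescence after 22hr exposure.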

A short description of test [9]: qHTS assay to identify small molecule agonists or antagonists of the thyroid stimulating hormone receptor (TSHR) signaling pathway - wild type cell line counter screen (AID 1259384). The essentials:
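Counter screen in untransfected Hek293: compounds (15-point titration, triplicate) plus phosphodiesterase inhibitor Ro20-1724 added after 18 h plating; 30 min RT. Intracellular cAMP via competitive d2/cryptate immunoassay, 1 h incubation.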

Test [10] can be described thus: qHTS assay to identify small molecule agonists of the estrogen receptor alpha (ER-alpha) signaling pathway in the presence of an antagonist - cell viability counter screen (AID 1259386; active means well fitted curve in the direction sought with a large enough effect in the repeat runs; an effect the other way counts as inactive or inconclusive;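 further: series mostly up to about 92 µM; cells exposed to compounds for 22 h at 37 °C before the viability read; nearly all actives have a fitted effect of over 30% in size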). The method in brief:
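The test measures whether compounds kill ER-alpha reporter cells (VM7Luc4E2) under antagonist co-treatment (ICI-182,780, 10.0nM). Fluorescence from CellTiter-Fluor is read after a 22hr exposure.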

Test [11] concerns the target Progesterone receptor (Homo sapiens) (UniProt P06401). Put plainly: qHTS assay to identify small molecule agonists of the progesterone receptor (PR) signaling pathway (AID 1346784). Further: nearly all actives have a fitted effect of over 30% in size. The method in brief:
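Beta-lactamase reporter read-out: after 16 hr compound treatment at 37C and a further 2 hr at room temperature with LiveBLAzer B/G FRET substrate, fluorescence was measured in PR-UAS-bla HEK 293T cells grown in 2% charcoal-stripped serum.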

Test [12] shares this target. Put plainly: qHTS assay to identify small molecule antagonists of the progesterone receptor (PR) signaling pathway (AID 1346795; active means well fitted inhibition curve with a large enough effect in the signal ratio in the repeat runs, not every such curve was filed as active; the % refers to the signal ratio). The method in brief: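 Read-out is fluorescence from the LiveBLAzer B/G FRET substrate, cleaved by a UAS-controlled beta-lactamase in PR-UAS-bla HEK293T cells after 16 hr exposure to compound plus 1 nM promegestone (final), followed by 2 hr at room temperature.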

A short description of test [13]: qHTS assay to identify small molecule antagonists of the progesterone receptor (PR) signaling pathway - cell viability counter screen (AID 1346798; active means well fitted curve in the direction sought with a large enough effect in the repeat runs; an effect the other way counts as inactive or inconclusive; further: nearly all actives have a fitted effect of over 50% in size; further: potency means the concentration at half of the fitted maximal effect). The method in brief: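 HEK293T PR-UAS-bla, 2% charcoal-stripped FBS; 4 hr pre-plate; cpd + R5020, 16 h 37C; LiveBLAzer read first; then CellTiter-Glo 30 min RT, luminescence.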
Test [14] in a line: qHTS assay to identify small molecule agonists of the progesterone receptor (PR) signaling pathway - cell viability counter screen (AID 1346799). Further: nearly all actives have a fitted effect of over 45% in size. Further: potency means the concentration at half of the fitted maximal effect. The method in brief: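 Luminescence from CellTiter-Glo, added after the beta-lactamase FRET read in the same wells, gave cytotoxicity in PR-UAS-bla HEK293T cells treated with compounds for 16 hr at 37C.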
The nature of test [15]: qHTS assay to identify small molecule antagonists of the TGF-beta/Smad signaling pathway - cell viability counter screen (AID 1346824; active means well fitted curve in the direction sought with a large enough effect in the repeat runs; an effect the other way counts as inactive or inconclusive; further: nearly all actives have a fitted effect of over 50% in size). The method in brief: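 Cytotoxicity counter-screen run in the same wells as the beta-lactamase Smad reporter read: CellTiter-Glo luminescence after 30 min at room temperature. HEK 293T SBE-bla cells had 5 hr compound exposure at 37 C with TGF-beta1 (0.25 ng/mL stock).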

Test [16] is described as follows: qHTS assay to identify small molecule agonists of the TGF-beta/Smad signaling pathway - cell viability counter screen (AID 1346829; active means well fitted curve in the direction sought with a large enough effect in the repeat runs; an effect the other way counts as inactive or inconclusive; further: top concentration of the series differs between compounds; nearly all actives have a fitted effect of over 45% in size). The method in brief:
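Here the cytotoxicity of library compounds is measured in SBE-bla HEK 293T cells treated for 5 hr, using CellTiter-Glo added to wells already read for the beta-lactamase reporter.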

Test [17] can be described thus: qHTS assay to identify small molecule agonists of the TGF-beta/Smad signaling pathway (AID 1346859; active means well fitted activation curve with a large enough effect in the signal ratio in the repeat runs, not every such curve was filed as active; the % refers to the signal ratio; further: series mostly up to about 77 µM). The method in brief: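 SBE-bla HEK 293T, 4,000 cells/well, plated o/n; cpd in DMSO, 5 hr, 37 C/5% CO2; B/G FRET substrate 2 hr RT; ex 405, em 460/530 nm.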
The target of test [18] is Androgen receptor (Homo sapiens) (UniProt P10275). Put plainly: qHTS assay to identify small molecule agonists of the androgen receptor (AR) signaling pathway in the presence of an antagonist (AID 1259381). Further: nearly all actives have a fitted effect of over 15% in size. The essentials: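 Luminescent ONE-Glo read, 30min at room temperature, follows 16hr compound exposure (15 concentrations) of MDA-kb2 cells at 37C, 0% CO2, with nilutamide added at 3.0uM final.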

The target of test [19] is Thyrotropin-releasing hormone receptor (Homo sapiens) (UniProt P34981). Put plainly: qHTS assay to identify small molecule antagonists of the thyrotropin-releasing hormone receptor (TRHR) signaling pathway (AID 1346877; active means well fitted inhibition curve with a large enough effect in the repeat runs, not every such curve was filed as active; further: series mostly up to about 51 µM). The essentials: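 Overnight-plated (18 h, 37 °C) HEK293 cells expressing TRHR were dye-loaded 2 h, treated with compound, then stimulated with TRH at 1 nM final. Fluorescence intensity was captured every second for 3 min.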

Test [20] addresses Thyrotropin receptor (Homo sapiens) (UniProt P16473). The experiment in a line: qHTS assay to identify small molecule antagonists of the thyroid stimulating hormone receptor (TSHR) signaling pathway (AID 1259385). Further: nearly all actives have a fitted effect of over 20% in size. Further: potency means the concentration at half of the fitted maximal effect. The essentials:
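Antagonist mode: compound-treated TSHR-expressing HEK293 cells were stimulated with 1.5 ng/mL TSH (final) in presence of Ro20-1724 for 30 min at RT. HTRF cAMP detection after 1 h; each compound tested at 15 concentrations, triplicate.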

Inconclusive results are not listed. Active and inactive are the calls of the source. Unless noted, the call rests on the fitted dose curve.

Our source for the Potency and outcome values is PubChem BioAssay (Tox21).

Sequence of Estrogen receptor beta (Homo sapiens) (Q92731 whole entry, looked up): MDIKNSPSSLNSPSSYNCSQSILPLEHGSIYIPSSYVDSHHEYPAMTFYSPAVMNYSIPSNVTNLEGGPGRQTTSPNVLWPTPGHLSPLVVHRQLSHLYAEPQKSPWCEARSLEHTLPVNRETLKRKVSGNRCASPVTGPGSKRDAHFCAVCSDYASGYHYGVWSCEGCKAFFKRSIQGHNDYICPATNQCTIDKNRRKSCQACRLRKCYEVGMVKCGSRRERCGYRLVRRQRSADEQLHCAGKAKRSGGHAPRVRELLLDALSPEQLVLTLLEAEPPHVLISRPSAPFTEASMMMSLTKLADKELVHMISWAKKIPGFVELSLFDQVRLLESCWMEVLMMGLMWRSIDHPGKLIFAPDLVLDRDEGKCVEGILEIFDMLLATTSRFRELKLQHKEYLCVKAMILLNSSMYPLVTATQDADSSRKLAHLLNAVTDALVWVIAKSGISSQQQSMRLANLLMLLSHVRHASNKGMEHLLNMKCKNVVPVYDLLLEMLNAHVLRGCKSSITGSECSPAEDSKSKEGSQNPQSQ
Sequence of Estrogen receptor (Homo sapiens) (P03372 whole entry, looked up): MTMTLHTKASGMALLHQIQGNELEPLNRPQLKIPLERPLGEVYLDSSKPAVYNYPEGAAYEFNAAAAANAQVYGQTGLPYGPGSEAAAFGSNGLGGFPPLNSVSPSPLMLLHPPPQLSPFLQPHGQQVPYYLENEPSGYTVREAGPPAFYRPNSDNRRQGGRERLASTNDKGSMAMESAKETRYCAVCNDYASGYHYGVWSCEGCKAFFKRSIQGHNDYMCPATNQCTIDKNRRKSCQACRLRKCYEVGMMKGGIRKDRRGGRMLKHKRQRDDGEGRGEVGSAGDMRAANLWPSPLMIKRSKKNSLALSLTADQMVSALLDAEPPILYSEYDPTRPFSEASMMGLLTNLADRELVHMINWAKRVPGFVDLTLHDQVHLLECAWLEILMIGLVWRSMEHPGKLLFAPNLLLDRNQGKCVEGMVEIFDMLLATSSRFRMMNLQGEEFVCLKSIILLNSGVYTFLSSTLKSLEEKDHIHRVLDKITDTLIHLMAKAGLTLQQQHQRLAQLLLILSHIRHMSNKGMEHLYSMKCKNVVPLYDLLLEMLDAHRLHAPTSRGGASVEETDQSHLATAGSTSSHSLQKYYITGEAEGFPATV
Sequence of Thyrotropin-releasing hormone receptor (Homo sapiens) (P34981 whole entry, looked up): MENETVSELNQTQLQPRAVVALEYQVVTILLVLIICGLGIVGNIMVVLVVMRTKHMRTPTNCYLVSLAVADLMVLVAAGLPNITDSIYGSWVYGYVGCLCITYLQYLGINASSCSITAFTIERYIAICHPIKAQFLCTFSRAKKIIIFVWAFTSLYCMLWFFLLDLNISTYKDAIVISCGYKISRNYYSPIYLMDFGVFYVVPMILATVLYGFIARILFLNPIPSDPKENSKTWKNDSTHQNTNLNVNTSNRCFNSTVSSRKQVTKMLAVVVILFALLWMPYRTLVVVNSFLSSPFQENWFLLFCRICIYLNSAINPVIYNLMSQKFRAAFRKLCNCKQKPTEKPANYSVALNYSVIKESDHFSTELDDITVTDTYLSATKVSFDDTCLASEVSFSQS
Sequence of Progesterone receptor (Homo sapiens) (P06401 whole entry, looked up): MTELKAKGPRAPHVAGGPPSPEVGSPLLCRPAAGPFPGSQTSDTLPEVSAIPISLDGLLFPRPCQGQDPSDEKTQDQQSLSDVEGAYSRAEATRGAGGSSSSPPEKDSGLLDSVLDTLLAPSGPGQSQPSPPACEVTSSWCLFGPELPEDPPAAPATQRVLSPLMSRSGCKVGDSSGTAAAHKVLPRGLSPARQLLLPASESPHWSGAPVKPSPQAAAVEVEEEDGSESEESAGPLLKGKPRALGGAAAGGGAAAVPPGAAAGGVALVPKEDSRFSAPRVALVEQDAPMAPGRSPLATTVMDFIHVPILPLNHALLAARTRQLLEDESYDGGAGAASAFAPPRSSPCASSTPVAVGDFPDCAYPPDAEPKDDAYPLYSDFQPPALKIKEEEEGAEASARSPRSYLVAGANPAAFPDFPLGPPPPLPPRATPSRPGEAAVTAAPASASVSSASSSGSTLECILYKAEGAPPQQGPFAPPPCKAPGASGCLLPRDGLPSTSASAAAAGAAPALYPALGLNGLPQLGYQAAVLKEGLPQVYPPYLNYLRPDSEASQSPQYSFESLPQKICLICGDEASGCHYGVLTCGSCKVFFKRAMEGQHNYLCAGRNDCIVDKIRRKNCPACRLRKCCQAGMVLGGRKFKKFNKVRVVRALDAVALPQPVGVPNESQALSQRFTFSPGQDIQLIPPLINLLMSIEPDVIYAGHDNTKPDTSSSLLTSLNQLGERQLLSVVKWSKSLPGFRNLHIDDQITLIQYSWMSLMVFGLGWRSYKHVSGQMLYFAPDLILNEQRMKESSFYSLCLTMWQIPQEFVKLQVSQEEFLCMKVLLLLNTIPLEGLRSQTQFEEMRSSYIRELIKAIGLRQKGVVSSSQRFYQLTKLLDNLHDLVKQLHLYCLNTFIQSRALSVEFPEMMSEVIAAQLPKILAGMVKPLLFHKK
Sequence of Thyrotropin receptor (Homo sapiens) (P16473 whole entry, looked up): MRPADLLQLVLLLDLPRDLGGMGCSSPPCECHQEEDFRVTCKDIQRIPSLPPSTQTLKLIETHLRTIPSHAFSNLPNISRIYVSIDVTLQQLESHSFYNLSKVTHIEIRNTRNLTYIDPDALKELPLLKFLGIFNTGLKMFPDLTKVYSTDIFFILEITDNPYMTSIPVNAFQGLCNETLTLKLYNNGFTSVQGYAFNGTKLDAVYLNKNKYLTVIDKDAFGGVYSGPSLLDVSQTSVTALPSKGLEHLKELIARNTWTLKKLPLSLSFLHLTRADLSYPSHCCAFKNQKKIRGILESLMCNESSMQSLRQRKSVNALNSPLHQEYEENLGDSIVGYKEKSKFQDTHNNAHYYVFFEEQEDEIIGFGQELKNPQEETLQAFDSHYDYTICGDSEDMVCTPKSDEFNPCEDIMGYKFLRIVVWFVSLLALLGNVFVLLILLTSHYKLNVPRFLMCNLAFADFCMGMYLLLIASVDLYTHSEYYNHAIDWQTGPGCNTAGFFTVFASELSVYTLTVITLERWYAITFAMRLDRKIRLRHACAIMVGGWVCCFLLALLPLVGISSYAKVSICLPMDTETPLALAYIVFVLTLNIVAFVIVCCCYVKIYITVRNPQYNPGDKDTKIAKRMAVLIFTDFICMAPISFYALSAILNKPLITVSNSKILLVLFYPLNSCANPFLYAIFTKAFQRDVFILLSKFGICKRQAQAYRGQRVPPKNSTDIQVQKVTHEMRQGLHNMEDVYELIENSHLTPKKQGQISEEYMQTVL
Sequence of Androgen receptor (Homo sapiens) (P10275 whole entry, looked up): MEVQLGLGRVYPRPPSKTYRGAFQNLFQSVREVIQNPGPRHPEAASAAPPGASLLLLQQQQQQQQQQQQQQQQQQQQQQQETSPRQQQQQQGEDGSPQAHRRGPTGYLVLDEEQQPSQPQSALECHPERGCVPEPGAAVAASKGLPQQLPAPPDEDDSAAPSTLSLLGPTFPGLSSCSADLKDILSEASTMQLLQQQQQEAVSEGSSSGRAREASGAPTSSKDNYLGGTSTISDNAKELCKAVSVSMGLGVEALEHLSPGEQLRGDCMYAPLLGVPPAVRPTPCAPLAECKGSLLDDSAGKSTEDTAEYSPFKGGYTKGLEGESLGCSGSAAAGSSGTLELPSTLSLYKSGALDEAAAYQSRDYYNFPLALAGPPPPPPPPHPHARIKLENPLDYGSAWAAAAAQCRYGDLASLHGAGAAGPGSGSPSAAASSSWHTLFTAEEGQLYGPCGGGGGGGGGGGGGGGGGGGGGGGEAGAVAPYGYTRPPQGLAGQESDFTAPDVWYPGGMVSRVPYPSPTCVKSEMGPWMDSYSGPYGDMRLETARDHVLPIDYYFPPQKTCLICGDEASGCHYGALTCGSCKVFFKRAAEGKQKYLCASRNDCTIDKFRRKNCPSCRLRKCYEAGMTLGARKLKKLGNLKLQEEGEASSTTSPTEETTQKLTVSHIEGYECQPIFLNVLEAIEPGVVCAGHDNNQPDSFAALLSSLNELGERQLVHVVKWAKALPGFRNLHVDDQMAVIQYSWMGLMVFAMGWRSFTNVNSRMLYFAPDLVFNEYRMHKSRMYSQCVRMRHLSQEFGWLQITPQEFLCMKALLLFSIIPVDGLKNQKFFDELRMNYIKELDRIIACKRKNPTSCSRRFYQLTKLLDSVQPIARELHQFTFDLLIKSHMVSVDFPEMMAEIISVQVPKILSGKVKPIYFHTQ

Turning to `CCCCC(CC)COC(=O)COc1ccc(Cl)cc1C` (stereo not drawn), the Potency result in test [1], in test [2], in test [3], in [4], in [5] and in test [6] was “inactive” throughout. Also, the Potency result in [7], in test [8], in test [10], in test [11], in [12] and in test [13] was “inactive” in each case. The Potency result in test [14] is “inactive”. For the same compound, the result in test [9], in test [15], in [16] and in test [17] was inactive.

Consider `CC(C)=CC=O`, for which the Potency entry in [1], in test [2], in test [3], in test [4], in [5] and in test [6] was “inactive” throughout. For the same compound, the Potency result in test [18], in test [7], in test [8], in [10], in [13] and in test [14] was “inactive” each time. The call in test [15], in [16], in test [17] and in test [19] was inactive.

Turning to `CNCCCC1c2ccccc2C=Cc2ccccc21`, the Potency entry in test [1], in test [3], in test [8], in test [10] and in test [11] was “inactive” throughout. The Potency in test [2] is 9.44 µM (active); in test [4] it was 11.9 µM (active); in test [7], 18.8 µM (active); in [20] it was 26.6 µM (active); in test [13], 21.1 µM (active); in [14] it was 10.6 µM (active). The compound was classed as inactive in test [9], in test [15], in test [16], in test [17] and in test [19].

As to `CCCCC(CC)C(=O)OCCOCCOCCOCCOC(=O)C(CC)CCCC` (stereo not drawn), the Potency result in test [1], in test [2], in test [3], in [4], in [5] and in test [7] was “inactive” in each case. The Potency result in test [8], in [10], in [11], in test [12], in [13] and in [14] was “inactive” throughout. Moreover, the call in test [9], in test [15], in test [17] and in test [19] was inactive.

Take `O=C(O)C(Cc1cc(I)c(O)c(I)c1)c1ccccc1` (stereo not drawn): the Potency entry in test [1], in test [2], in test [3], in [4], in [5] and in test [6] was “inactive” each time. Besides, the Potency result in test [7], in [8], in [20], in test [10], in test [11] and in [14] was “inactive” throughout. For the same compound, the compound was called inactive in test [9], in test [15], in test [16] and in [17].

In the case of `O=Cc1c(Cl)cccc1Cl`, the Potency entry in test [1], in [2], in test [3], in test [4], in [5] and in test [6] was “inactive” each time. The Potency result in test [7], in test [8], in test [20], in test [10], in test [11] and in test [12] was “inactive” in each case. Also, the Potency entry in test [13] and in test [14] was “inactive” throughout. The compound was called inactive in test [9], in [15], in [16], in test [17] and in [19].

For the compound `COCCOC`, the Potency entry in test [1], in [3], in test [4], in test [7], in test [20] and in test [10] was “inactive” throughout. The Potency entry in [12] and in test [13] was “inactive” in each case. Also, in test [2], the Potency is 4.13 µM (active). Moreover, the outcome in test [9], in test [16], in [17] and in [19] was inactive.
